In PubChem BioAssay (Tox21):
Unmarked numbers belong to inactive results. Active and inactive are the calls of the source. Calls come from the whole dose curve; as a rule, active = well fitted curve in the direction sought with a large enough effect in the repeat runs; inconclusive = weak or mixed curves; inactive = flat fitted curve, though single readings scatter.

Experiment: qHTS assay to test for compound auto fluorescence at 590 nm (red) in HEK293 cell free culture (AID 720683)
Details: cell-free medium autofluorescence, Ex540/Em590 red; series mostly up to 91.3 µM; fluorescence, % of fluorescent control: at the top concentration
Description: U.S. Tox21 Program National Center for Advancing Translational Sciences [NCATS] NIH Chemical Genomics Center [NCGC] U.S. Environmental Protection Agency [EPA] National Institutes of Environmental Health Sciences [NIEHS] National Toxicology Program [NTP] U.S. Food and Drug Administration [FDA] Tox21 Assay Overview: Compound auto fluorescence often interferes with screening of the compound library against various biological targets and signaling pathways. Some of these compounds may have fluorophoric properties. Such properties may interfere with the assay outputs resulting in false positives and/or negatives. To decrease such complications and ensure the compound activities are relevant in terms of biological response, the Tox21 10K compound library was screened for auto fluorescence. From the fluorophores used as reporter signals in our screening assays, the auto fluorescence equivalencies of compounds against three fluorophores have been evaluated: Triamterene, Fluorescein and Rose Bengal sodium for blue, green and red fluorescence, respectively. The fluorescence intensities were measured using Excitation/Emission wavelengths at 405/460nm, 485/535nm and 540/590nm for blue, green and red labels, respectively. This assay includes the red fluorescence data.
Tox21 Assay Protocol Summary: 5 uL of culture medium (DMEM containing 10% FBS) per well was dispensed into black wall/clear bottom 1536-well plates using a Multidrop Combi Dispenser (ThermoFisher Scientific, Waltham, MA). After 23 nL compound or DMSO vehicle was transferred into assay plate by a pintool work station (Kalypsys, San Diego, CA), fluorescence intensities in the assay plates were measured by an Envision (PerkinElmer, Shelton, CT) plate reader using three labels for measuring blue, green and red fluorescence at […] 460, 535 and 590nm respectively.
% is set by controls: 0 for no effect and ±100 for the full control effect.

Structure (SMILES) | outcome | fluorescence, % of fluorescent control
O=C1N=C(O)CN1/N=C/c1ccc(-c2ccc([N+](=O)[O-])cc2)o1 | inactive | 
C[C@@H](O)[C@H]1C(=O)N2C(C(=O)O)=C(S[C@@H]3CN[C@H](C(=O)N(C)C)C3)[C@H](C)[C@H]12 |  | -0.571% [at 46 µM]
O=S(=O)(Oc1ccc(Cl)cc1Cl)c1ccccc1 | inactive | 
CCCCC(CC)COC(C)=O (stereo not given) | inactive | 
Cc1ccc(C(=O)O)o1 | inactive | 
CC1Cc2ccccc2N1NC(=O)c1ccc(Cl)c(S(N)(=O)=O)c1 (stereo not given) | inactive | 
CC(C)(C)C1CCC(O)CC1 (stereo not given) | inactive | 
CCCCCCCCC | inactive | 
Oc1ccc(OCc2ccccc2)cc1 | inactive | 
CNC[C@H](O)[C@@H](O)[C@H](O)[C@H](O)CO | inactive | 
C=C(C)C(=O)OCCCCCC | inactive | 
CCCCCCCCCCCCOCC1CO1 (stereo not given) | inactive | 
Clc1ccc(Cl)c(Cl)c1Cl | inactive | 
CCOC(=O)[C@H](CCc1ccccc1)N[C@@H](C)C(=O)N1Cc2ccccc2C[C@H]1C(=O)O | inactive | 
NC(=O)/N=N/C(N)=O | inactive | 
CC1CC(OC(=O)c2ccccc2O)CC(C)(C)C1 (stereo not given) | inactive | 
CC(=O)Nc1ccc(C(=O)O)cc1 | inactive | 
c1ccc2ccccc2c1 | inactive | 
O=C(Oc1ccccc1)c1ccc(O)cc1 | inactive | 
Nc1nc2ncc(CNc3ccc(C(=O)N[C@@H](CCC(=O)O)C(=O)O)cc3)nc2c(=O)[nH]1 | inactive | 

Structure (SMILES) | outcome | fluorescence, % of fluorescent control
CC(C)Cc1ccccc1 | inactive | 
Cc1ccc(C)c(C)c1 | inactive | 
S=c1nc[nH]c2nc[nH]c12 | inactive | 
c1ccc2[nH]cnc2c1 | inactive | 
CC1=C(/C=C/C(C)=C/C=C/C(C)=C/CO)C(C)(C)CCC1 | inactive | 
NC(=O)NNc1ccccc1 | inactive | 
CCCCOCCOCCOC(=O)CCCCC(=O)OCCOCCOCCCC | inactive | 
CC1=CC[C@H]2C[C@@H]1C2(C)C | inactive | 
CS(=O)(=O)Nc1ccc([N+](=O)[O-])cc1Oc1ccccc1 | inactive | 
Nc1cc(-c2ccncc2)c[nH]c1=O | inactive | 
CC(=O)[C@@]1(O)CC[C@H]2[C@@H]3CCC4=CC(=O)CC[C@]4(C)[C@H]3CC[C@@]21C | inactive | 
Cc1cc(O)cc(C)c1Cl | inactive | 
NCc1cccc(CN)c1 | inactive | 
CCCCC(CC)C(=O)OCCOCCOCCOC(=O)C(CC)CCCC (stereo not given) | inactive | 
C=C1CC[C@H](O)CC1=C/C=C1\CCC[C@]2(C)[C@@H]([C@H](C)/C=C/[C@H](C)C(C)C)CC[C@@H]12 | inactive | 
CCCCCCCCCC(=O)O | inactive | 
O=[N+]([O-])C(CO)(CO)CO | inactive | 
O=C(c1cc(O)c(O)c(O)c1)c1ccc(O)c(O)c1O | inactive | 
Cc1cc(=O)[nH]c(C(C)C)n1 | inactive | 
ClC1=C(Cl)C(Cl)(Cl)C(Cl)=C1Cl | inactive | 
